{"source": "PubChem BioAssay (EPA / NIEHS)", "note": "Values joined by “and” are separate entries in the source; they are usually repeats but may differ in a detail not shown here. Equal values may be shown once. Results filed as inconclusive are left out. More than one record can exist for a structure, and the calls need not agree. Active and inactive are the calls of the source. How the source made its calls: active means hit-call score of the fitted dose curve at least 0.9, where 1 is the maximum; inconclusive means response in the unintended direction; inactive means score below 0.9."}
{"biological_target": "Nuclear receptor subfamily 1 group I member 2 (Homo sapiens) (UniProt O75469)", "sequence (O75469 whole entry, looked up)": "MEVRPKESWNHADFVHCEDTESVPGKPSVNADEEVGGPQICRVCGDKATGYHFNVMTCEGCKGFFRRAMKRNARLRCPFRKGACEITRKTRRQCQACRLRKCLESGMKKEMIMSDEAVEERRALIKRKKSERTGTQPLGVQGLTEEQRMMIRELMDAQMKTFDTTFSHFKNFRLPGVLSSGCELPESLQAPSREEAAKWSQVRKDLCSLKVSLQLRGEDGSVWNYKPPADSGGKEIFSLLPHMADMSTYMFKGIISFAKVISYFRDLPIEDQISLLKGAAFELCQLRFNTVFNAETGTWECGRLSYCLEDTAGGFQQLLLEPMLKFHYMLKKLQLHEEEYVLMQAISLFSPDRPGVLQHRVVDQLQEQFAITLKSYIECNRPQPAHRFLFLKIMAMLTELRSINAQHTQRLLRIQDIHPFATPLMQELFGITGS", "assay": "ATG_PXR_TRANS: Attagene TRANS-FACTORIAL HepG2 Assay for human Pregnane X Receptor (PXR) (AID 2283008)", "procedure": "ATG_TRANS is a cell-based, multiplexed-readout assay that uses HepG2, a human liver cell line, with measurements taken at 24 hours after chemical dosing in a 24-well plate.ATG_PXR_TRANS is one of 30 assay component(s) measured or calculated from the ATG_TRANS assay. It is designed to make measurements of mRNA induction, a form of inducible reporter, as detected with fluorescence intensity signals by Reverse transcription polymerase chain reaction (RT-PCR) and Capillary electrophoresis technology.Data from the assay component ATG_PXR_TRANS was analyzed into 1 assay endpoint. This assay endpoint, ATG_PXR_TRANS, was analyzed in the positive analysis fitting direction relative to DMSO as the negative control and baseline of activity. Using a type of inducible reporter, measures of mRNA for gain-of-signal activity can be used to understand the reporter gene at the transcription factor-level as they relate to the gene NR1I2. Furthermore, this assay endpoint can be referred to as a primary readout, because this assay has produced multiple assay endpoints where this one serves a reporter gene function. To generalize the intended target to other relatable targets, this assay endpoint is annotated to the nuclear receptor intended target family, where the subfamily is non-steroidal.\nHuman liver HepG2 cells are transiently transfected with multiple reporter transcription units (MRTUs) in 6-well plates using FuGene 6 reagent (Roche; 3 ml FuGene/1 mg DNA). The MRTU constructs are regulated by a cis-regulating element (promoter). […] A major difference between the CIS and TRANS system is that in CIS activities of endogenous TFs are measured, whereas the TRANS assay evaluates changes in activities of exogenous, chimeric NR-Gal4 proteins. […] At the end of 24 hour incubation, total RNA was isolated using TriZol reagent (Invitrogen). The isolated RNA is then reverse-transcribed using oligo(dT) primer and Mo-MLV reverse transcriptase (Invitrogen) with DNAse I (Ambion) treatment for 30 min. The one-tenth of the produced cDNA was amplified by PCR using Taq DNA polymerase (Invitrogen) and two reporter sequence-specific primers. The PCR products were fluorescently labeled by primer extension with 6-arboxyfluorescein (6-FAM) 5'-labeled reporter sequence-specific primer (2 min at 95 C, 20 s at 68 C and 10 min at 72 C) and these products were digested with 5U of HpaI (New England Biolabs) for 2h at 37 C. The fragments were purified using Qiaquick PCR columns (Qiagen), analyzed on an ABI 3130xL genetic analyzer (Applied Biosystems) with peak positions identified by using a set of X-rhodamine (ROX)-labeled MapMarker1000 molecular weight standards (BioVentures). The raw capillary electrophoresis data was processed using Attagraph software (Attagene)."}
{"smiles": "CC(=O)Nc1cc(S(=O)(=O)O)cc2cc(S(=O)(=O)O)c(N=Nc3ccccc3)c(O)c12", "outcome": "inactive"}
{"smiles": "C1=COCCC1", "outcome": "inactive"}
{"smiles": "C[C@]12CC[C@@H]3c4ccc(O)cc4CC[C@H]3[C@@H]1CC[C@@H]2O", "AC50": "5.7 µM (active) and 3.83 µM (active) and 4.54 µM (active)", "outcome": "inactive"}
{"smiles": "COc1ccccc1NC(=O)CC(C)=O", "AC50": "37 µM (active)"}
{"smiles": "Nc1cc([N+](=O)[O-])ccc1C(=O)O", "outcome": "inactive"}
{"smiles": "O=C(O)CS", "outcome": "inactive"}
{"smiles": "CCCCCCC(O)CCOC(C)=O", "note": "(stereo not given)", "AC50": "15.2 µM (active)"}
{"smiles": "C#C[C@]1(O)CC[C@H]2[C@@H]3CCc4cc(O)ccc4[C@H]3CC[C@@]21C", "AC50": "2.7 µM (active) and 4.39 µM (active) and 6.57 µM (active)", "outcome": "inactive"}
{"smiles": "C=C1CC[C@H]2O[C@]2(C)CC[C@@H]2[C@@H]1CC2(C)C", "outcome": "inactive"}
{"smiles": "CC1(C)CC(=O)CC(C)(C)N1", "outcome": "inactive"}
{"smiles": "CCCc1ccc(O)cc1", "outcome": "inactive"}
{"smiles": "O=C(c1ccc(OCCN2CCCCC2)cc1)c1c(-c2ccc(O)cc2)sc2cc(O)ccc12", "AC50": "1.97 µM (active) and 3.44 µM (active)", "outcome": "inactive"}
{"smiles": "O=C(OCc1ccccc1)c1ccccc1O", "AC50": "62.7 µM (active)"}
{"smiles": "CC1(C)CC(N)CC(C)(CN)C1", "note": "(stereo not given)", "outcome": "inactive"}
{"smiles": "C=C(C)C(=O)OCCN(C)C", "outcome": "inactive"}
{"smiles": "COC(=O)c1cccc(C(=O)OC)c1", "outcome": "inactive"}
{"smiles": "CC(=O)C1=C(C)[C@@H]2C[C@@]3(C1)[C@H](C)CC[C@H]3C2(C)C", "AC50": "2.1 µM (active)"}
{"smiles": "CCCCCCCCSCc1cc(C)c(O)c(CSCCCCCCCC)c1", "outcome": "inactive"}
{"smiles": "c1ccc(Cc2ccccc2)cc1", "outcome": "inactive"}
{"smiles": "CC(C)CCOC(=O)CC(C)C", "outcome": "inactive"}
{"smiles": "C=C1CC/C=C(\\C)CC[C@@H]2[C@@H]1CC2(C)C", "AC50": "19.8 µM (active)"}
{"smiles": "Cc1cccc(O)c1", "outcome": "inactive"}
{"smiles": "CC(C)(O)CCc1ccccc1", "outcome": "inactive"}
{"smiles": "C=CC(O)CCCCC", "note": "(stereo not given)", "outcome": "inactive"}
{"smiles": "CCCCCCCCCC(=O)OCC", "outcome": "inactive"}
{"smiles": "O=C(O)c1ccco1", "outcome": "inactive"}
{"smiles": "CC(CO)(CO)[N+](=O)[O-]", "outcome": "inactive"}
{"smiles": "[Cu+]", "outcome": "inactive"}
{"smiles": "CC(=O)OC/C=C(C)/C=C/C=C(C)/C=C/C1=C(C)CCCC1(C)C", "AC50": "0.418 µM (active)"}
{"smiles": "C=CCCCCCCCCC(=O)OCC", "outcome": "inactive"}
{"smiles": "CC(C)(C)C1CCC(O)CC1", "note": "(stereo not given)", "outcome": "inactive"}
{"smiles": "COc1cc(OC)c2ccc(=O)oc2c1", "outcome": "inactive"}
{"smiles": "OCCCO", "outcome": "inactive"}
{"smiles": "CC=CC(=O)C1=C(C)C=CCC1(C)C", "outcome": "inactive"}
{"smiles": "CN(C)C(=O)Nc1ccccc1", "outcome": "inactive"}
{"smiles": "C=COCC1CCC(COC=C)CC1", "note": "(stereo not given)", "outcome": "inactive"}
{"smiles": "C=C(C)C(=O)OCCC[Si](OC)(OC)OC", "outcome": "inactive"}
